{
  "source": "PubChem BioAssay AID1272365",
  "about": "(Small Molecule Screening Facility, UW Madison, 2020)",
  "note": "The campaign covered roughly 430,000 compounds. About 2,600 (0.6%) were called active. Shown is part of a subset that was picked to be rich in actives. A number with no mark means an inactive call. Cut-off read from the data, not from the text of the source: active = inhibition mostly above about 37% (no sharp cut-off); inactive = mostly below about 20%.",
  "data": [
    {"test_system": "PriA–SSB C-terminal tail interaction (Klebsiella pneumoniae)", "experiment": "blocks PriA binding to SSB C-terminal tail, primary screen, biochemical, AlphaScreen (AID 1272365);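 note: plate controls were negative control peptide for no effect and reference peptide for full effect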", "conditions": "AlphaScreen SSBct-PriA binding, biotinylated peptide; at 33 µM, hits give high values", "values": [
      {"smiles": "O=C(NNC(=O)c1ccccc1[N+](=O)[O-])Nc1ccccc1C(F)(F)F", "inhibition": "-2.15%"},
      {"smiles": "c1ccc(OCc2nc(-c3ccccn3)n[nH]2)cc1", "inhibition": "104% (active)"},
      {"smiles": "Cc1ccc(S(=O)(=O)Nc2c(S(=O)(=O)c3ccccc3)c3nc4ccccc4nc3n2Cc2ccccc2)cc1", "inhibition": "34.2%"},
      {"smiles": "Cc1ccccc1-c1nc(CSc2nc(C)c(Cc3ccccc3)c(=O)[nH]2)c(C)o1", "inhibition": "7%"},
      {"smiles": "Cc1nc2nc(COc3ccccc3)[nH]n2c(=O)c1C", "inhibition": "-10.1%"},
      {"smiles": "COc1ccc2cc(C(=O)N(CCc3cccs3)C3CC3)[nH]c2c1", "inhibition": "-1%"},
      {"smiles": "CC(C)C(=NNC(=O)Nc1ccccc1)c1ccccc1", "inhibition": "-2.11%"},
      {"smiles": "O=C(NCCn1nc(C(F)(F)F)c2c1CCCC2)c1c(F)cccc1Cl", "inhibition": "-4%"},
      {"smiles": "Cc1c(S(=O)(=O)CCNC(=O)NCc2cccs2)c2ccccc2n1C", "inhibition": "-1%"},
      {"smiles": "O=C(CN1C(=O)COc2ccccc21)Nc1ccc(F)cc1", "inhibition": "48.3% (active)"},
      {"smiles": "Cc1ccc(S(=O)(=O)c2c(N)n(N=Cc3ccco3)c3nc4ccccc4nc23)cc1", "inhibition": "11%"},
      {"smiles": "O=C([C@@H]1CC=CCC1)N1CCN(c2ccc(-n3cncn3)nn2)CC1", "inhibition": "-9%"},
      {"smiles": "O=C(NCCCn1ccnc1)C(=O)NCC1OCCN1S(=O)(=O)c1cc(F)ccc1F", "note": "(stereo not drawn)", "inhibition": "70.1% (active)"},
      {"smiles": "CC1Nc2ncnn2C(c2ccccc2)C1C(=O)Nc1ccccc1", "note": "(stereo not drawn)", "inhibition": "-3%"},
      {"smiles": "CCOc1ccccc1C(=O)N1CCC(Oc2cccc(C)n2)CC1", "inhibition": "-8%"},
      {"smiles": "Cc1cc(-c2nnc(NC(=O)C(c3ccccc3)c3ccccc3)o2)n(C)n1", "inhibition": "61% (active)"},
      {"smiles": "CC(C)Sc1nc(N2CCCC2)c2cnn(CCNC(=O)c3cccs3)c2n1", "inhibition": "-8%"},
      {"smiles": "CN(C)c1ccc(C=NN=C2NC(=O)/C(=C/c3ccc([N+](=O)[O-])cc3)S2)cc1", "inhibition": "-15.2%"},
      {"smiles": "Cc1cc(-c2nnc(NC(=O)c3ccc(C(=O)c4ccccc4)cc3)o2)nn1C", "inhibition": "3%"},
      {"smiles": "Cn1nnc2c(N3CC(C(=O)Nc4ccc5cn[nH]c5c4)C3)ncnc21", "inhibition": "2%"},
      {"smiles": "O=C1/C(=C/c2cccs2)Oc2c1ccc1c2CN(Cc2ccccn2)CO1", "inhibition": "101% (active)"},
      {"smiles": "COCCCNC(=O)c1ccc2c(c1)ncn2-c1ccccc1OC", "inhibition": "-10.8%"},
      {"smiles": "CN1CCc2cc(C(CNC(=O)C(=O)Nc3ccccc3F)N(C)C)ccc21", "note": "(stereo not drawn)", "inhibition": "14%"},
      {"smiles": "COc1ccc(OC)c(NC(=S)NCc2ccc3c(c2)cc(C)n3C)c1", "inhibition": "81.2% (active)"},
      {"smiles": "CC(C)NC(=O)c1ccc(Sc2ccccc2)c([N+](=O)[O-])c1", "inhibition": "-10.4%"},
      {"smiles": "CCCN1C(=O)C(C)(C)COc2ccc(N)cc21", "inhibition": "32%"},
      {"smiles": "COc1ccc(CCNC(=O)C(=O)Nc2ccc3c(c2)CCCN3C(=O)c2cccs2)cc1", "inhibition": "1%"},
      {"smiles": "CC(=NC1CCN(Cc2ccccc2)CC1)c1c(O)[nH]c(=O)[nH]c1=O", "inhibition": "-3%"}
    ]}
  ]
}
